From PubChem BioAssay (Tox21)
Results filed as inconclusive are left out. Activity calls are given as the source filed them. The call rests on the fitted dose curve.

experiment: qHTS assay to identify small molecule antagonists of the sonic hedgehog signaling (Shh) pathway (AID 1259369); settings: NIH/3T3 Gli1-Luc reporter, Shh antagonist, luminescence 24 h; series mostly up to 92.4 µM; activity change, negative = inhibition: at the top concentration; further: nearly all actives have a fitted effect of over 45% in size
Description: U.S. Tox21 Program National Center for Advancing Translational Sciences [NCATS] NIH Chemical Genomics Center [NCGC] U.S. Environmental Protection Agency [EPA] National Institutes of Environmental Health Sciences [NIEHS] National Toxicology Program [NTP] U.S. Food and Drug Administration [FDA] Tox21 Assay Overview: The sonic hedgehog (Shh) pathway is essential for normal embryonic development. Dysregulation of the Shh pathway can cause severe developmental defects in organs. Therefore chemicals that interfere with the pathway are potential developmental toxicants. A cell line designated 3T3Gli1-Luc (DMB/OARSA/CFSAN/FDA, Laurel, MD), a NIH/3T3 derived clone containing stably integrated Gli1-Luc reporter is used to detect chemical interference of the Shh pathway, by changes in the expression of the firefly Luc gene under the control of the Gli1 transcriptional response element. This cell line was used to screen Tox21 libraries for identifying and prioritizing the potential developmental toxicants that interfere Shh pathway. Conditioned medium-stimulated mode was used to screen for chemicals inhibiting Shh signaling.
Tox21 Assay Protocol Summary: 3T3 Gli1-Luc cells were dispensed at 2,000 per well in 5uL of culture medium into white solid bottom 1536-well plates (Greiner Bio-One, Monroe, NC) using a Multidrop Combi (Thermo Scientific, Waltham, MA) dispenser. The assay plates were incubated at 37 C and 5% CO2 for 4hr, and then 23nL of compounds dissolved in DMSO and positive control were transferred using a Pintool station (Wako, San Diego, CA). The compound transfer was followed by the addition of 1ul conditioned medium or assay buffer using two separate tips of Flying Reagent Dispenser (FRD, Aurora Discovery, San Diego, CA). The assay plates were incubated at 37C and 5% CO2 for 24hr. For luciferase read, 4uL of Amplite Luciferase reporter gene assay reagent (AAT Bioquest, Inc. Sunnyvale, CA) was added to each well of the assay plates using FRD and incubated at room temperature for 30min. The luminescence signal was measured using a ViewLux plate reader (Perkin Elmer, Shelton, CT).
On the % scale 0 is the no-effect control and ±100 the full control effect.

Row | SMILES | activity change, negative = inhibition
1 | COc1ccc(/C=N/NC(=O)c2ccncc2)cc1OC | -3.31% [at 42.5 µM] (inactive)
2 | COC(/C=C(\C)CCC=C(C)C)OC | 5.06% (inactive)
3 | CCCCCCCCCCCCC1CO1 (stereo not given) | 26.3% (inactive)
4 | CCCCCCCCCCCCCC(=O)OC | 0% (inactive)
5 | Nc1cc(Cl)cc(S(=O)(=O)O)c1O | 16.4% (inactive)
6 | CCCCCC1Nc2cc(C(F)(F)F)c(S(N)(=O)=O)cc2S(=O)(=O)N1 (stereo not given) | -5.53% [at 42.5 µM] (inactive)
7 | COC(=O)CCC(=O)O | 0% (inactive)
8 | Nc1ccc(S(=O)(=O)NC(=O)c2ccccc2)cc1 | 12.4% [at 42.5 µM] (inactive)
9 | CO/N=C(/C(=O)N[C@@H]1C(=O)N2C(C(=O)O)=C(Cn3nnc(C)n3)CS[C@H]12)c1csc(N)n1 | 0.919% [at 42.5 µM] (inactive)
10 | CCCCOC(=O)[C@@H](C)Oc1ccc(Oc2ccc(C(F)(F)F)cn2)cc1 | 6.16% (inactive)
11 | CC1(N)CCC(C(C)(C)N)CC1 (stereo not given) | -10.9% (inactive)
12 | CC(=O)OC(C)c1ccccc1 (stereo not given) | 0% (inactive)
13 | Cn1c(=O)c2c(ncn2CC2OCCO2)n(C)c1=O | 4.74% [at 42.5 µM] (inactive)
14 | OC[C@@H](O)[C@H](O)[C@@H](O)[C@@H](O)CO | 0% (inactive)
15 | CCC(=O)OCCC(C)CCC=C(C)C (stereo not given) | -7.19% (inactive)
16 | O=c1[nH]c(=O)c2[nH]c(=O)[nH]c2[nH]1 | 16.8% [at 8.39 µM] (inactive)
17 | CC(Cl)COP(=O)(OCC(C)Cl)OCC(C)Cl (stereo not given) | 0% (inactive)
18 | NS(=O)(=O)c1cc2c(cc1Cl)NC(CC1CCCC1)NS2(=O)=O (stereo not given) | 0.936% [at 42.5 µM] (inactive)
19 | O=S1(=O)CCCC1 | 0% (inactive)
20 | CCCCCCCCCCCCOC(C)=O | 6.62% (inactive)

Row | SMILES | activity change, negative = inhibition
21 | CCOc1ccc(NC(=O)OC(C)C)cc1OCC | 7.55% (inactive)
22 | CCOC(=O)C(C)(C)C | -2.51% (inactive)
23 | O=C(c1ccc2c(c1)C(=O)OC2=O)c1ccc2c(c1)C(=O)OC2=O | 0.652% (inactive)
24 | C=CC(C)(O)CC/C=C(\C)CC (stereo not given) | -0.559% (inactive)
25 | CCC1COC(=O)O1 (stereo not given) | 14.4% (inactive)
26 | CNC(=O)C(c1ccccc1)c1ccccc1 | 0% (inactive)
27 | CCOC(=O)CC(CC(=O)OCC)(OC(C)=O)C(=O)OCC | 0% (inactive)
28 | COc1cc([N+](=O)[O-])ccc1N | -19.6% (inactive)
29 | c1ccccc1 | 13.1% (inactive)
30 | NS(=O)(=O)c1cc2c(cc1Cl)NC(C(Cl)Cl)NS2(=O)=O (stereo not given) | -0.0496% [at 42.5 µM] (inactive)
31 | C1=C\CC/C=C\CC/1 | 6.18% (inactive)
32 | Cc1nc([N+](=O)[O-])cn1-c1ccc([N+](=O)[O-])cc1 | 30.8% [at 42.5 µM] (inactive)
33 | CCCOCCOCCOCCO | 7.47% (inactive)
34 | BrC/C=C/CBr | -14% [at 19 µM] (inactive)
35 | O=C(O)C(=O)Nc1cccc(-c2nn[nH]n2)c1 | 7.56% [at 42.5 µM] (inactive)
36 | NCCc1ccn[nH]1 | 11.2% [at 42.5 µM] (inactive)
37 | COCC(=O)Nc1c(I)c(C(=O)NCC(O)CO)c(I)c(C(=O)N(C)CC(O)CO)c1I (stereo not given) | 27.7% [at 42.5 µM] (inactive)
38 | CC(C)=CC(C)(C)C | 17.8% (inactive)
39 | Cc1ccccc1N1CCN(CCc2nnc3n2CCCC3)CC1 | 26% [at 42.5 µM] (inactive)
40 | COc1ccc(NS(=O)(=O)c2ccc(N)cc2)nn1 | 24.4% [at 42.5 µM] (inactive)
